Laboratory results taken from article PMC7862700, “An all-to-all approach to the identification of sequence-specific readers for epigenetic DNA modifications on cytosine”.

Legend:
Experiment in all cases: DAPPL (digital affinity profiling via proximity ligation, sequencing); 10 mM Tris-HCl pH 7.5, 50 mM NaCl, 1 mM DTT, 4% glycerol, room temperature, 30 min; GST-TFs on glutathione beads, 16-mer random dsDNA library, 0.1% formaldehyde crosslink after washing; high values mean tight binding
SPI1 = SPI1 (Homo sapiens, UniProt P17947 1-270); conditions: protein: recombinant; tags: N-terminal GST; dsDNA, one strand shown
In short: (§1)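 Binding signal is each hexamer's read frequency for a factor divided by its frequency in the tag-only sample. The factors were GST-fused human transcription factors from yeast, captured on glutathione beads, DNA-barcoded and pooled with that sample. Pools were incubated with 200 nmole of a random double-stranded 16-mer DNA library in Tris/NaCl/DTT/glycerol buffer at room temperature for 30 min, then washed, crosslinked with 0.1% formaldehyde, proximity-ligated with BsaI/T4 ligase (1 h, 37 °C), PCR-amplified and sequenced on an Illumina NextSeq500.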

HSF1 = HSF1 (Homo sapiens, UniProt Q00613 1-529); conditions: protein: recombinant; tags: N-terminal GST; chain copies: 3; dsDNA, one strand shown
In short: as §1

ETV2 = target: T1, ETV2 (Homo sapiens, UniProt O00321 1-342); conditions: protein: recombinant; tags: N-terminal GST; dsDNA, one strand shown
T1 sequence: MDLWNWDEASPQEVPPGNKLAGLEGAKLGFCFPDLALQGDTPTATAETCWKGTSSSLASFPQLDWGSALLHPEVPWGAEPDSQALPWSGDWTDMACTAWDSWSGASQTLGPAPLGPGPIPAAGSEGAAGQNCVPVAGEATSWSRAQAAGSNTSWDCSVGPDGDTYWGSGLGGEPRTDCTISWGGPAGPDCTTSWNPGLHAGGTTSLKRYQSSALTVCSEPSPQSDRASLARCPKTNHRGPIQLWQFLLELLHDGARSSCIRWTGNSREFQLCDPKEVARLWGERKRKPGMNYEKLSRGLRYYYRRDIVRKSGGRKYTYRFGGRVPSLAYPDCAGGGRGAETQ
In short: as §1

CRX = CRX (Homo sapiens, UniProt O43186 1-299); conditions: protein: recombinant; tags: N-terminal GST; dsDNA, one strand shown
In short: as §1

ERF = target: T2, ERF (Homo sapiens, UniProt P50548 1-548); conditions: protein: recombinant; tags: N-terminal GST; dsDNA, one strand shown
T2 sequence: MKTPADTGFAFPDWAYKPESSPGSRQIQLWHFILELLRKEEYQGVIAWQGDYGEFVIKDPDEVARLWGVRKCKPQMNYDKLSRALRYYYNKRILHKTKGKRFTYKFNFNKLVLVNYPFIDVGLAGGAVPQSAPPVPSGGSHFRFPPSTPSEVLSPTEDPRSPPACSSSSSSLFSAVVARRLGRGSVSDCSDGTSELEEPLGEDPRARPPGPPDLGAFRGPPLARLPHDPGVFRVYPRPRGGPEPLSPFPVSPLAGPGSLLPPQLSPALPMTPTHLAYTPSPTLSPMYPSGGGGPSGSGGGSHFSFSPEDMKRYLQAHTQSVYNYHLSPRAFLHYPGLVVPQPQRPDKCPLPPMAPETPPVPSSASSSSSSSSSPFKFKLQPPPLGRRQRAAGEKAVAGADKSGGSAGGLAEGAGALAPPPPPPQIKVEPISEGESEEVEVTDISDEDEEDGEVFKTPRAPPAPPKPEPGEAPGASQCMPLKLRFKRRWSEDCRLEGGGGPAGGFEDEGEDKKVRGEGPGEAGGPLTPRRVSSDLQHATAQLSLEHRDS
In short: as §1

ETV7 = target: T3, ETV7 (Homo sapiens, UniProt Q9Y603 1-341); conditions: protein: recombinant; tags: N-terminal GST; dsDNA, one strand shown
T3 sequence: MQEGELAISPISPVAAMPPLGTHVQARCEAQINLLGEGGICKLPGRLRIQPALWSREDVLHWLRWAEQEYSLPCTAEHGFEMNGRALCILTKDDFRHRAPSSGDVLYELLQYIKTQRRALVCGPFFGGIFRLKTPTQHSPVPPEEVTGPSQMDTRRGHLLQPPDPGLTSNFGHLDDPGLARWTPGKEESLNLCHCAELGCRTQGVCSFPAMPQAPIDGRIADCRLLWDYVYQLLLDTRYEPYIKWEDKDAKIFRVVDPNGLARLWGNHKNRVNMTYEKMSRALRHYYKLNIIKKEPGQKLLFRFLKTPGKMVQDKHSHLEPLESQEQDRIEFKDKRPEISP
In short: as §1

ETV6 = ETV6 (Homo sapiens, UniProt P41212 1-452); conditions: protein: recombinant; tags: N-terminal GST; dsDNA, one strand shown
In short: as §1

ELF3 = target: T4, ELF3 (Homo sapiens, UniProt P78545 1-371); conditions: protein: recombinant; tags: N-terminal GST; dsDNA, one strand shown
T4 sequence: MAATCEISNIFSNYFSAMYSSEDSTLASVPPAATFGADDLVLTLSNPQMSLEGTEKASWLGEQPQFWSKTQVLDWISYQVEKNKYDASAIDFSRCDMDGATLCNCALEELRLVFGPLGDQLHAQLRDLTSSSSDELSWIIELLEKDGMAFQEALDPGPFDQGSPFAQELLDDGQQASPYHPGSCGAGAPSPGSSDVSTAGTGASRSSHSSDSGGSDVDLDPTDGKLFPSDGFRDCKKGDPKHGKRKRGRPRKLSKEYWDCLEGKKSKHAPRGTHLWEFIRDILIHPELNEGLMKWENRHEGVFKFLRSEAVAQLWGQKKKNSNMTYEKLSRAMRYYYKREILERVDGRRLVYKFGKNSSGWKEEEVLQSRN
In short: as §1

Chain of CRX (O43186 whole entry): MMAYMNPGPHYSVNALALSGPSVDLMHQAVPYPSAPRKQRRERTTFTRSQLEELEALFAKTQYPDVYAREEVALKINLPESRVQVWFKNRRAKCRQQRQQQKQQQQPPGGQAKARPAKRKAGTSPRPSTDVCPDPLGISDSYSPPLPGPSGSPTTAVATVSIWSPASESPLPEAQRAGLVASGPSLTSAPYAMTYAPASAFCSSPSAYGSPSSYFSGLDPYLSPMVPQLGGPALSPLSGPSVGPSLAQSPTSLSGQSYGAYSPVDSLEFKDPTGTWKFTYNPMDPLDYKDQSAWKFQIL
Chain of HSF1 (Q00613 whole entry): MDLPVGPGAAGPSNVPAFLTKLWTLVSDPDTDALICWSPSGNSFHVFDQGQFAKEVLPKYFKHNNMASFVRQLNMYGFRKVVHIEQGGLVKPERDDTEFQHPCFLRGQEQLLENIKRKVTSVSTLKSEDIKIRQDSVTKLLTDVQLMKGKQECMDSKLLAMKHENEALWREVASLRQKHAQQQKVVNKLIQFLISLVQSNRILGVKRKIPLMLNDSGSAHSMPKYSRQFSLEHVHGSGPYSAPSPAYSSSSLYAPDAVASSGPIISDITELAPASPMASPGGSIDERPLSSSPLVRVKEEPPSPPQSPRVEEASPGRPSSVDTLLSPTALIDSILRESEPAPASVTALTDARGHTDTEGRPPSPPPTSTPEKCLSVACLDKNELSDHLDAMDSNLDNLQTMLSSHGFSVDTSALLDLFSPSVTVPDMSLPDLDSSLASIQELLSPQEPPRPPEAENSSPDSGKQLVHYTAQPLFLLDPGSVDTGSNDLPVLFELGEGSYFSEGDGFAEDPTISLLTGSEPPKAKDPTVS
Chain of ETV6 (P41212 whole entry): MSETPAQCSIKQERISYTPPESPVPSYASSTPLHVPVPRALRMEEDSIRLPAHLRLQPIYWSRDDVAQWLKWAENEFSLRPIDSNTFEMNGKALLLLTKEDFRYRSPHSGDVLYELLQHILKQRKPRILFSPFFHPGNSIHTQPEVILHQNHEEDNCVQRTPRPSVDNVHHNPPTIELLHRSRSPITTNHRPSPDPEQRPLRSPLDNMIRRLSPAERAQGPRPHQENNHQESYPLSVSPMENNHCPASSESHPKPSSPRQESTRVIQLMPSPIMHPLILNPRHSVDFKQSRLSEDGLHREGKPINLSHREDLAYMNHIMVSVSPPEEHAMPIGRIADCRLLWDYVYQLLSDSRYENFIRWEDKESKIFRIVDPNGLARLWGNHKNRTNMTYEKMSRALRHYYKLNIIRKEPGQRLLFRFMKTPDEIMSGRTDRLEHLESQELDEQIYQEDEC

TTTAGA
binding signal (SPI1): 1.05 fold enrichment (6-mer frequency, TF over GST control) | binding signal (HSF1): 1.37 fold enrichment (6-mer frequency, TF over GST control) | binding signal (ETV2): 1.12 fold enrichment (6-mer frequency, TF over GST control) | binding signal (CRX): 1.59 fold enrichment (6-mer frequency, TF over GST control) | binding signal (ERF): 1.08 fold enrichment (6-mer frequency, TF over GST control) | binding signal (ETV7): 1.05 fold enrichment (6-mer frequency, TF over GST control) | binding signal (ETV6): 1.04 fold enrichment (6-mer frequency, TF over GST control)

AGATTG
binding signal (HSF1): 1.01 fold enrichment (6-mer frequency, TF over GST control) | binding signal (CRX): 1.06 fold enrichment (6-mer frequency, TF over GST control)

AATCGT
binding signal (HSF1): 1.01 fold enrichment (6-mer frequency, TF over GST control) | binding signal (CRX): 1.15 fold enrichment (6-mer frequency, TF over GST control)

TAAGAG
binding signal (HSF1): 1.19 fold enrichment (6-mer frequency, TF over GST control) | binding signal (CRX): 1.46 fold enrichment (6-mer frequency, TF over GST control)

AGAAAG
binding signal (HSF1): 1.87 fold enrichment (6-mer frequency, TF over GST control) | binding signal (CRX): 1.01 fold enrichment (6-mer frequency, TF over GST control)

AGGGAT
binding signal (HSF1): 1.1 fold enrichment (6-mer frequency, TF over GST control) | binding signal (CRX): 1.49 fold enrichment (6-mer frequency, TF over GST control)

ATTAGA
binding signal (HSF1): 1.45 fold enrichment (6-mer frequency, TF over GST control) | binding signal (CRX): 1.95 fold enrichment (6-mer frequency, TF over GST control)

GATCTG
binding signal (HSF1): 1.07 fold enrichment (6-mer frequency, TF over GST control) | binding signal (CRX): 1.09 fold enrichment (6-mer frequency, TF over GST control)

GGATAA
binding signal (HSF1): 1.2 fold enrichment (6-mer frequency, TF over GST control) | binding signal (CRX): 1.75 fold enrichment (6-mer frequency, TF over GST control)

TTAGAG
binding signal (HSF1): 1.25 fold enrichment (6-mer frequency, TF over GST control) | binding signal (ETV2): 1.01 fold enrichment (6-mer frequency, TF over GST control) | binding signal (CRX): 1.77 fold enrichment (6-mer frequency, TF over GST control)

GCGATT
binding signal (HSF1): 1.23 fold enrichment (6-mer frequency, TF over GST control) | binding signal (ELF3): 1.04 fold enrichment (6-mer frequency, TF over GST control) | binding signal (CRX): 1.51 fold enrichment (6-mer frequency, TF over GST control)

TACGAG
binding signal (HSF1): 1.26 fold enrichment (6-mer frequency, TF over GST control) | binding signal (ELF3): 1.02 fold enrichment (6-mer frequency, TF over GST control) | binding signal (CRX): 1.05 fold enrichment (6-mer frequency, TF over GST control)
